Test results: ChEMBL document CHEMBL1157539, “Thousands of chemical starting points for antimalarial lead identification” (Nature, 2010)

Columns and labels:
Assay type in all cases: functional
Plasmodium falciparum [1] = assay: GSK_TCMDC: Inhibition of Plasmodium falciparum 3D7 in whole red blood cells, using parasite LDH activity as an index of growth. Test compounds present at 2uM
Plasmodium falciparum [2] = assay: GSK_TCMDC: Inhibition of Plasmodium falciparum Dd2 in whole red blood cells, using parasite LDH activity as an index of growth. Test compounds present at 2uM
HepG2 = assay: GSK_TCMDC: Percent inhibition of human HepG2 cell line. Test compounds present at 10uM.

SMILES	Inhibition (Plasmodium falciparum [1]) [%]	Inhibition (Plasmodium falciparum [2]) [%]	Inhibition (HepG2) [%]
CCCCN(CCCC)CCCCCCNc1c2ccccc2nc2ccccc12.Cl	95	87	49
Cc1cc2cc(NC(=O)Nc3ccnc4ccccc34)ccc2n1C.Cl	90	33	17
COc1cc2nc(N3CCC(CNC(=O)c4cccc5cccnc45)CC3)nc(N)c2cc1OC	99	33	34
COCCn1c(C)cc(C(=O)CN2C(=O)NC(C)(c3ccc(C(C)(C)C)cc3)C2=O)c1C (stereo not given)	97	96	7
Fc1ccc(Nc2nnc(CNC3CCN(Cc4ccc(Cl)c(Cl)c4)CC3)[nH]2)cc1	100	36	18
Cl.c1ccc2c(NCCCCCCCNc3ccnc4ccccc34)ccnc2c1	100	94	91
O=C(Nc1ccc(C(=O)N2CCN(CCN3CCN(c4cccc(C(F)(F)F)c4)CC3)CC2)cc1)c1ccc(C(F)(F)F)cc1	95	28	39
COc1ccc(C(=O)N2CCC3(CC2)C(=O)N(CC(=O)NCC2CCCCC2)CN3c2ccccc2)cc1	100	99	18
Cc1nc2ccccc2c(=O)n1NCc1ccc(Cl)c(Cl)c1	96	92	12
O=C(C=Cc1ccc(Cl)c(Cl)c1)NCCCCCN1CCC(CCNC(=O)c2ccc3c(c2)OCO3)CC1	99	2	35
CCCCN(CCCC)/C(=N/C(=N)Nc1ccc(Cl)cc1)NCCCCCCN/C(=N\C(=N)Nc1ccc(Cl)cc1)N(CCCC)CCCC	81	72	0
COc1cc(F)c2ncc(F)c([C@@H](O)CN3CCC(NCc4cc5c(cn4)OCCO5)CC3)c2c1.Cl	100	88	1
CC1CN(Cc2ccc(C#N)cc2)CCN1c1ccc(NC(=O)c2cccs2)cc1.O=C(O)C(F)(F)F (stereo not given)	93	89	8
CC[C@H](C)CNC(=O)c1cncc(-c2cccc(CNC3Cc4ccccc4C3)c2)c1.O=C(O)C(F)(F)F	100	76	5
COc1ccccc1CN1CCC(NC(=O)c2ccc(-c3ccc(N(C)C)cc3)s2)CC1.O=C(O)C(F)(F)F	90	38	29
Cc1cccc2nc(-c3ccc(-c4cccc(CNCc5ccc(CN)cc5)c4)s3)[nH]c12.O=C(O)C(F)(F)F	99	48	11
CC(=O)Nc1ccc(CN2CCC(NC(=O)c3ccc(-c4cccc(OC(C)C)c4)s3)CC2)cc1.O=C(O)C(F)(F)F	89	13	14
CCc1cc(CNC2CCN(CCc3c(F)cnc4ccc(OC)nc34)CC2)cc2c1OCCO2.Cl	100	94	46
CC1(C)N=C(N)N=C(N)N1c1cccc(Cl)c1.Cl	96	96	69
OC(CNCc1ccccc1OCc1ccccc1)c1cccc(C(F)(F)F)c1 (stereo not given)	99	99	12

SMILES	Inhibition (Plasmodium falciparum [1]) [%]	Inhibition (Plasmodium falciparum [2]) [%]	Inhibition (HepG2) [%]
Cc1ccc(C(=O)NC2CC2)cc1-c1ccc2c(cnn2S(=O)(=O)c2ccc(F)cc2)c1	93	69	7
Cc1cccc2nc(-c3cccc(-c4ccc(NC(=O)Nc5ccc(Cl)cc5)cc4)c3)[nH]c12	100	96	63
CS(=O)(=O)N1CC2(CCN(CCC(NC(=S)Nc3ccccc3)c3ccc(Cl)c(Cl)c3)CC2)c2ccccc21 (stereo not given)	98	80	24
O=C(Nc1cccc(-c2csc(NC(=O)c3ccc4ccccc4c3)n2)c1)c1ccc2ccccc2c1	89	35	3
CCOc1ccc(-c2nonc2NC(=O)c2ccc(OC)cc2)cc1OCC	98	77	0
Cc1cc2c(NC(=O)NC3CCN(CCc4cccc(Cl)c4)CC3)cccc2cn1.Cl	100	27	12
Cc1cccc2c3c([nH]c12)C1(CCN(CCc2ccccc2)CC1)NC(C(=O)NCc1ccccc1)C3 (stereo not given)	86	52	10
COc1nc2c(CCN3CC[C@H](NCc4ccc5c(c4)NC(=O)CO5)[C@H](O)C3)c(Cl)cnc2cc1F.Cl	90	22	21
O=C(O)C(F)(F)F.Oc1ccc(CCNc2nc(NCc3ccccc3-c3ccccc3)nc(N3CCCNCC3)n2)cc1	95	20	26
CCc1c(CCNCCCCCCNCCc2ccc3c(c2C)OCO3)ccc2c1OCO2.Cl	100	7	59
COc1ccc2nccc(N3CCC(NCCNCc4ccc5c(n4)NC(=O)CS5)C3)c2n1.Cl (stereo not given)	100	5	0
O=C1O[C@H](c2ccccc2)[C@H](c2ccccc2)N(C(=O)OCc2ccccc2)[C@H]1Cc1ccccc1C1CCCC1	97	0	56
CCOc1cc(C(=O)Nc2ccc3nc(N4CCCCC4)cc(C)c3c2)cc(OCC)c1OCC	100	2	26
Cc1cccc(C(=O)Nc2ccc(N3CCCN(Cc4cccc(O)c4)CC3)cc2)c1.O=C(O)C(F)(F)F	92	44	2
CCN1CCN(Cc2ccc3nc(-c4cc(C)n(Cc5cc(Cl)ccc5OCc5ccccc5)n4)[nH]c3c2)CC1.Cl	100	97	11
COc1cc(C=CC(=O)N2CCC(CCN3CCC(c4c[nH]c5ccccc45)CC3)CC2)cc(OC)c1	92	23	39
COc1ccc(-c2nonc2NC(=O)c2cccc(Cl)c2)cc1OC	98	63	41
O=C(c1cc(-c2cccs2)n[nH]1)N1CCN(S(=O)(=O)c2ccc(Cl)s2)CC1	84	80	20
COc1ccc(NC(=O)Nc2cccc(-c3ccncc3)c2)cc1N1CCN(C)CC1	98	57	9
Cc1cc(N[C@@H](Cc2ccccc2)C(=O)Nc2ccccc2)nc(NCCc2ccccc2)n1.O=C(O)C(F)(F)F	100	87	8

SMILES	Inhibition (Plasmodium falciparum [1]) [%]	Inhibition (Plasmodium falciparum [2]) [%]	Inhibition (HepG2) [%]
CN(c1ccc(NC(=O)Nc2cc(C(F)(F)F)ccc2F)cc1)c1ccnc(NCCN2CCOCC2)n1.O=C(O)C(F)(F)F	97	73	67
NC1CCCN(Cc2ccc(-c3cccc(-c4nc5ccccc5[nH]4)c3)cc2)C1.O=C(O)C(F)(F)F (stereo not given)	95	26	26
CC(C)c1cccc(C(NC(=O)[C@H]2Cc3ccccc3CN2C(=O)c2cccc(N3CCOCC3)c2)C2CCCC2)c1 (stereo not given in full)	94	96	3
CN(C)CCCOc1ccc(CNCc2cccc(Oc3ccc(Cl)cc3)c2)cc1.O=C(O)C(F)(F)F	100	30	52
NC(=O)COc1c(C2CCN(CCN3CCC(CNC(=O)c4ccc(-c5ccc(C(F)(F)F)cc5)cc4)CC3)CC2)ccc2c1CCCC2	87	68	32
Cl.c1cc2[nH]c(CCCCCc3nc4cc(C5=N[C@@H]6CCCC[C@@H]6N5)ccc4[nH]3)nc2cc1C1=N[C@@H]2CCCC[C@@H]2N1	96	98	8
CCn1ncc(Cl)c1CN(C)S(=O)(=O)c1ccc2ccccc2c1	100	91	16
O=C(Nc1ccc(Cl)cc1)Nc1cccc(-c2cccc(-c3nc4cc(C(F)(F)F)ccc4[nH]3)c2)c1	99	97	87
Cc1cccc2nc(-c3ccc(-c4ccc(NC(=O)Nc5ccc(F)c(F)c5F)cc4)s3)[nH]c12	100	99	58
NCCNc1ccc([N+](=O)[O-])cc1C(=O)Nc1cccc(Cl)c1	85	7	23
N#Cc1c(N)n(CCc2ccc(F)cc2)c2nc3ccccc3nc12	92	36	8
Cc1c(NCCCNCc2cc(Cl)cc(Cl)c2Cl)[nH]c2ccccc2c1=O.Cl	100	86	35
COc1ccc(-c2cccc(NC(=O)c3cccs3)c2)cc1CN1CCCN(C)CC1.O=C(O)C(F)(F)F	100	30	17
Cc1cc(N[C@@H](CC(C)C)C(=O)NCc2cccs2)nc(Nc2ccccc2)n1.O=C(O)C(F)(F)F	100	57	18
O=C(Cc1ccccc1)NC1(c2ccccc2)CCN(CCc2c[nH]c3ccc(F)cc23)CC1	87	62	29
CCCCN(CCCC)CCNC(=O)c1cc(OC(F)(F)F)ccc1O	93	90	8
CO/C(=C\C=C\c1cc2cc(Cl)ccc2[nH]1)C(=O)NCCCN1CCN(c2cc(Cl)ccc2OC)CC1	97	21	41
O=C(O)C(F)(F)F.Oc1ccc(CC2CCCN(c3nc(NCCCOc4ccccc4-c4ccccc4)nc(N4CCNCC4)n3)C2)cc1 (stereo not given)	95	77	56
Cc1ccc(C(=O)Nc2cccc(CN3CCCN(Cc4ccc(O)cc4)CC3)c2)cc1.O=C(O)C(F)(F)F	88	5	0
Cc1cc(NC(=O)c2ccc(-c3ccccc3)cc2)no1	83	57	5
